Laboratory results taken from PubChem BioAssay (NCI).
This is part of a sample that, as a whole, favours compounds with a hit. Of some 83,000 tested, about 20% had one in any assay.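 Step 1: grow cells in 96-well plates. Step 2: add test compound at a single concentration. Step 3: incubate 48 h. Step 4: record percent growth.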 Active and inactive are the calls of the source. The calls were made as follows: active = growth percent below 10; inactive = the rest.

test system: HL-60(TB) leukemia; assay: NCI-60 one-dose screen, 48 h (100 = growth as untreated, 0 = no growth, -100 = all killed); settings: 10 µM unless noted

SMILES | growth
CCc1ccc(-c2ccc(-n3nc(C)c4c(N)nc(Cc5ccccc5)nc43)cc2)cc1 | 65% (inactive)
Nc1ncnc2c1N=C(c1ccc(Cl)cc1)CC(c1cccc(Nc3ccnc4cc(Cl)ccc34)c1)N2 (stereo unspecified) | 55.3% (inactive)
Oc1cccc2ccc(N/N=C/c3cc(CN4CCOCC4)c(O)c4ncccc34)nc12 | 0.899% (active)
CC/C=C\C/C=C\C[C@H](O)C/C=C1/C(=O)C=C[C@@H]1C/C=C\CCCC(=O)OC | -19.5% (active)
COc1ccc(/C=C(\C#N)n2nnc3c(F)cccc32)cc1 | -5.39% (active)
COc1ccccc1Nc1nc(-c2cc3cccc(C(F)(F)F)c3oc2=O)cs1 | -5.62% (active)
CC(C)NS(=O)(=O)/N=C1\NC(=O)NC1=C(Cl)Cl | 55.6% (inactive)
COc1cccc(-c2nc3sccn3c2/C=C/C(=O)c2ccc(C(F)(F)F)cc2)c1 | 46.2% (inactive)
Cc1cc(C)nc(SC2=C(Nc3ccc(C)c(Cl)c3)C(=O)N(Cc3ccccc3)C2=O)n1 | 26.1% [30 µM] (inactive)
CN(C)CCN(C)CC(C)(C)C(=O)/C=C/c1ccc(Cl)cc1 | 0.343% (active)
CCC(=O)c1ccc(O)c(OC)c1 | 102% (inactive)
CCN(CC)CC(C)Nc1ccc(C)c2sc3ccccc3c(=O)c12 (stereo unspecified) | 50.8% (inactive)
COc1ccc(-c2n[nH]nc2-c2cc3ccccc3s2)cc1O | 2.49% (active)
O=c1c2cc(F)ccc2sc2c(NCCCNCCO)nc3ccc(F)cc3c12 | 54.6% (inactive)
N#CCCc1c[nH]c2ccccc12 | 99.3% (inactive)
Cn1nc(CC#N)c2c(=N)n(N)cnc21 | 84.4% (inactive)
Nc1c(C(=O)C[C@@H](N)CO)ccc2c1C(=O)CCO2 | 51.9% (inactive)
c1ccc(CCc2ccccc2-c2cc(-c3ccccc3)on2)cc1 | 76.2% (inactive)
O=C(O)c1cn(C2CC2)c2cc(N3CCN(Cc4nc5c(cnn5-c5ccc([N+](=O)[O-])cc5)c(=O)[nH]4)CC3)c(F)cc2c1=O | 92.8% (inactive)
C=C1C(=O)O[C@H]2[C@H]1CC/C(Cn1cc(-c3ccc(F)cc3)nn1)=C\CC[C@@]1(C)O[C@@H]21 | -18.8% (active)
CN1CCN(Cc2ccc(NC(=O)c3cncc(C#Cc4ncc5ccccn45)c3)cc2C(F)(F)F)CC1 | -3.92% (active)
CC1(C)C(=O)/C(=C\c2ccco2)C[C@]2(C)[C@H]3CC=C4[C@@H]5C[C@](C)(C(=O)O)CC[C@]5(C)CC[C@@]4(C)[C@]3(C)CC[C@@H]12 | -21.1% [100 µM] (active)
NCC(=O)NS(=O)(=O)OC[C@H]1O[C@@H](n2cnc3c(N)ncnc32)[C@H](O)[C@@H]1O | -9.28% (active)
O=C1C=C(OCC=C(Cl)Cl)C(=O)c2ccccc21 | -1.08% (active)
CCCCCCCCCCCCNC(=O)N[C@H](C(=O)N[C@H]1/C=C/OCCNC(=O)/C=C/[C@H](C(C)C)NC1=O)C(C)C | 93.8% (inactive)
CCN(CCO)CC(=O)c1cc(Cl)cc(Cl)c1Cl | 106% (inactive)
